Screens from PubChem.
Pf growth 96h – P. falciparum growth inhibition at 96 hour, primary screen for plastid delayed-death inhibitors | P. falciparum luciferase reporter growth, 96 h | Potency, µM (series often up to 28.7 µM), inactives show at the highest dose activity change, negative = inhibition, most hits filed as inhibitors | 320,000 tested, 6.9% active | AID 504834
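Two parasite generations (96 h, 37 C, 5% CO2) of compound exposure in infected erythrocytes (0.05% parasitemia, 2% hematocrit). Luciferase-reporter P. falciparum; decreased luminescence indicates inhibited growth, aimed at apicoplast-acting delayed death.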
Pf growth 48h – P. falciparum growth inhibition at 48 hours (one generation); P. falciparum luciferase growth in erythrocytes, 48 h; Potency, µM (series often up to 28.7 µM), inactives show at the top dose activity change, negative = inhibition, actives largely listed as inhibitors; 310,000 tested, 5.9% active
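Cell-based growth assay: transgenic P. falciparum expressing firefly luciferase, cultured in red cells within RPMI 1640 containing 0.5% w/v Albumax, 24 mM bicarbonate and gentamycin. A drop in luciferase activity indicates inhibition.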
AMA1-RON2 inh – AMA1-RON2 (P. falciparum) interaction inhibition | 360,000 tested, 0.2% active | Potency, µM (series often up to 58.2 µM), inactives show at the top dose activity change, negative = inhibition, most hits filed as inhibitors | AlphaScreen AMA1-biotinylated RON2 peptide binding;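 further: 0% = vehicle wells and -100% = peptide control; nearly all actives have a fitted effect of over 45% in size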
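AMA1 (3D7) with his tag at 25 nM final met compounds first, then biotinylated RON2 peptide at 25 nM; detection used donor plus acceptor beads, 10 µg/mL apiece, read by AlphaScreen after 30 min at room temperature.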
HCV inhibitor – inhibitors of hepatitis C virus infection; Potency, µM (highest dose often 41.8 µM), inactives show at the highest dose activity change, negative = inhibition, most hits filed as inhibitors; AID 651820; 340,000 tested, 3.4% active; Huh7.5.1 HCVcc-Cre infection, luciferase reporter, 44 h
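Compounds are dispensed onto cells plated 4 h earlier at 1,000 per well, with HCVcc-Cre virus (about 0.5 moi) added next. Following 44 h of culture, luminescent signal is measured for 15 sec after 15 min with substrate at room temperature.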
Numbers without * were called inactive; ? = inconclusive; nt = no result given; ! = a repeat was not active; [ ] = dose if it differs, or a comment. A selection: hits, their analogues and other compounds. The true share with any hit is near 11%. The call rests on the fitted dose curve; in most records, active means well fitted curve in the direction sought with a large enough effect; inconclusive means small, poorly fitted or top-dose-only effect, or another doubt; inactive means no such curve, though single readings can be large; an effect the other way counts as inactive or inconclusive. Unless noted, on the % scale 0 is the no-effect control and ±100 the full control effect; potency means the concentration at half of the fitted maximal effect.

SMILES | Pf growth 96h | Pf growth 48h | AMA1-RON2 inh | HCV inhibitor
O=c1cc(-c2cc3ccccc3o2)c2cc(O)ccc2o1 | ? | ? | 1% | ?
C/C(O)=C(/N=O)C(=O)Nc1ccccc1 | 12µM* | 1% | -2% | 18%
Cc1cc(C)nc(NN=C(c2ccccc2)c2ccccc2)n1 | 13µM* | ? | 8% | ?
Cc1cc(C)n(C(C)CC(=O)Nc2ccc3c(c2)OCO3)n1 (stereo not given) | 103% | 28% | 2% | -1%
Cc1nc2c(C#N)c[nH]n2c(=O)c1CCO | 36% | 12% | 2% | 8%
COCCN(C(=O)C1CC1)c1nnc(-c2ccc(C)cc2)s1 | ? | 8% | -8% | -22%
O=C(Cn1cc(C(F)(F)F)ccc1=O)N/N=C/c1cccc(Cl)c1 | 0% | 27% | 14% | -5%
CCOc1cc(/C=N/NC(=O)COc2ccc(Cl)cc2)ccc1OS(=O)(=O)c1ccccc1 | ? | nt | 6% | 5µM*
O=C(Nc1ccc(S(=O)(=O)N2CCOCC2)cc1)c1ccc(S(=O)(=O)N2CCOCC2)cc1 | 12µM* | -4% | -11% | 9%
COc1ccc([N+](=O)[O-])cc1NC(=O)c1cn(-c2ccc(C)c(C)c2)c(=O)c2ccccc12 | 12µM* | -8% | -3% | 31%
COC(=O)[C@@]1(Cc2ccc(F)cc2)[C@H]2c3cc(C(=O)N(C)C)n(Cc4ccc(OC(F)(F)F)cc4)c3C[C@H]2CN1C(=O)c1ccccc1 | 2.3µM* | 1.9µM* | nt | -2%[8.37 µM]
O=C(Nc1ccc(Cl)c(Cl)c1)c1ccncc1 | 15µM* | 72% | -12% | -26%
O=C(NCc1cccs1)C1CCC(CNS(=O)(=O)c2ccc(Br)s2)CC1 (stereo not given) | 7.4µM* | nt | 6% | -23%
O=C(COC(=O)c1cc(NS(=O)(=O)c2cccs2)ccc1O)Nc1ccccc1 | 32% | -1% | 9% | -16%
CN1CCN(C(=S)NC(=O)c2ccc(C(C)(C)C)cc2)CC1 | -20% | -14% | 85% | -4%
COc1ccc(C(=O)N/N=C/c2ccc(OC)c(COc3c(F)c(F)cc(F)c3F)c2)cc1 | 0% | 4% | -16% | 2.2µM*
CC(C)(C)NC(=O)C(c1cccs1)N(CC1CCCO1)C(=O)c1ccc(-c2ccccc2)[nH]1 (stereo not given) | 478% | 13µM* | ? | ?
COc1ccc(CCNC(=O)c2ccccc2NS(=O)(=O)c2c(F)cccc2F)cc1 | -4% | ? | 1% | -1%
CNCCCC1c2ccccc2C=Cc2ccccc21 | 12µM* | ? | 4% | ?
COC(=O)C[N+](C)(C)CC#Cc1ccccc1 | ? | -5% | -8% | 6%
O=C(CSc1nc(C2CC2)nc2c1cnn2-c1ccccc1)Nc1c[nH]c(=O)[nH]c1=O | 7% | 33% | -9% | -10%
Cc1nn(-c2ccc(F)cc2)c(Cl)c1/C=C/C(=O)OCC(=O)Nc1c(F)c(F)c(F)c(F)c1F | -6% | 11% | 7% | ?
O=C(CN(Cc1ccc(Br)cc1)S(=O)(=O)c1ccccc1)NCc1cccnc1 | 3% | ? | -16% | -12%
C=C(C)c1cccc(C(C)(C)NC(=O)N2CCC(C)CC2)c1 | -8% | nt | 19% | 1%
CN(CCO)c1ccc2c(c1)OC[C@@H](Cc1ccccc1)NS2(=O)=O | nt | nt | -19% | nt
SMILES | Pf growth 96h | Pf growth 48h | AMA1-RON2 inh | HCV inhibitor
C[C@@H]1CN([C@@H](C)CO)C(=O)CCCn2cc(nn2)CO[C@H]1CN(C)S(=O)(=O)c1ccccc1F | nt | nt | -9% | nt
Cc1c(Cl)cccc1NC(=O)CC1Sc2ccccc2NC1=O (stereo not given) | 3% | -8% | -2% | -10%
CCCNC(=O)c1ccccc1NC(=O)C1=CSCCO1 | 15µM* | 5% | -20% | -12%
CN(C)CCCNC(=O)/C(=C\c1ccc(-c2cccc([N+](=O)[O-])c2)o1)NC(=O)c1ccccc1 | 11% | ? | -10% | ?
CCc1nnc(NC(=O)CCC(=O)Nc2ccc(Cl)cc2)s1 | 2% | 7% | 2% | 16%
C=CCn1c(=O)c2ccccc2n2c(SC(C)C(=O)Nc3nc(-c4ccccc4)cs3)nnc12 (stereo not given) | ? | 10µM* | -15% | ?
C/C(Cn1nnc([N+](=O)[O-])n1)=N\NC(=O)c1ccccc1 | 15µM* | ? | 37% | ?
CN1CCN(c2ccc([N+](=O)[O-])cc2NC(=O)c2cccs2)CC1 | ? | -20% | -13% | -8%
Cc1ccc(NC(=O)C2C3CCC(O3)C2C(=O)O)cc1Cl (stereo not given) | 13µM* | 7% | -16% | 9%
O=C1NC(=S)N/C1=C/c1ccc2c(c1)OCO2 | 0% | 10% | 11% | 10%
COC(=O)C1(Cc2cc(-c3ccc(Cl)cc3)no2)CCN(C(=O)OC(C)(C)C)CC1 | 65% | -8% | -3% | 1µM*
Oc1ccc(-c2nc3ccc4ccccc4c3c3c2CCC3)cc1O | 6% | 15µM* | -6% | ?
CCn1cc(C(=O)NCc2ccc3c(c2)OCO3)c(=O)c2cc(S(=O)(=O)N(C)C)ccc21 | ? | 12µM* | ? | -17%
O=C(c1ccc(COc2ccccc2Br)o1)N1CCN(c2ccccn2)CC1 | 74% | 10% | -15% | -23%
COc1ccc(N2C(=O)C3C4C=CC(C4)C3C2=O)c([N+](=O)[O-])c1 (stereo not given) | 33% | -16% | 11% | 4%
c1ccc(CCCN2CCN(c3ccccc3)CC2)cc1 | ? | 7% | -29% | 17%
COC(=O)c1ccc(CSc2ncnc3c2sc2nc(N4CCOCC4)c4c(c23)CCCC4)o1 | nt | nt | -4% | -20%
O=S(=O)(c1ccc(Cl)cc1)N1CCN(C(=S)Nc2ccccc2F)CC1 | ? | 0.93µM* | 3% | 3%
CC1CN(S(=O)(=O)c2cccc(C(=O)Nc3ccccc3N3CCCCC3)c2)CC(C)O1 (stereo not given) | ? | 12µM* | -15% | ?
Cc1ccccc1CSc1nn2c(=O)c(C)nnc2s1 | ? | 5.2µM* | 2% | 20%
COc1cc(C(=O)Nc2ccc3c(c2)N(C(=O)CN2CCN(C)CC2)c2ccccc2CC3)cc(OC)c1OC | ? | 13µM* | -20% | ?
Cc1cc(N2CCCCC2)nc(SCc2ccc(C#N)cc2)n1 | nt | 15µM* | -5% | ?
